# Hit rate of the full screen: of about 2,400 compounds, about 2,200 (92%) were called active. So high a share suggests a set chosen from earlier hits. Some of the results follow. Values without a mark were called inactive.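 How the source made its calls: active means mean inhibition over triplicate runs exceeds the cutoff derived for the earlier primary screen (cut at about 25% in these data); inactive means the rest.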
# Biological target: Platelet-activating factor acetylhydrolase IB subunit alpha2 (Homo sapiens) (UniProt P68402)
# Sequence (P68402 whole entry, looked up): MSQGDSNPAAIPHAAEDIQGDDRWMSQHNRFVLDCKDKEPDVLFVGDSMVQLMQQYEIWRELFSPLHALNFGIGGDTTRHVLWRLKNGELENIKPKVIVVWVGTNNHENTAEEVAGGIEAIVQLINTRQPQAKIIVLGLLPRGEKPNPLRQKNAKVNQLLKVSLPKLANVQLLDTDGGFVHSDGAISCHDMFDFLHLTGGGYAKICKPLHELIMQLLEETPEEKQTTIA
# Test: inhibition of human PAFAH1B2 catalytic subunit – biochemical, fluorescence polarization, FP-rhodamine probe, triplicate, confirmation (AID 493034);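 further: 0% = enzyme with DMSO and 100% = wells lacking PAFAH1B2 protein; inhibitors lower polarization by leaving the probe unbound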
# Settings: recombinant PAFAH1B2, FP-rhodamine probe fluorescence polarization; at 3.39 µM; stronger effect = higher value
row,Structure (SMILES),inhibition
1,O=C1CC(=O)N(Cc2ccccc2)C(=S)N1,15.9%
2,O=C(Cc1ccc(N(CCCl)CCCl)cc1)NC(Cc1ccc(Cl)cc1)C(=O)O (configuration not stated),63% (active)
3,O=c1[nH]c(=S)n(CCC2=CCCCC2)c(O)c1/C=N/Nc1ccccc1,29.8% (active)
4,O=P(NS(=O)(=O)c1ccc(Br)cc1)(Oc1ccccc1)Oc1ccccc1,78.1% (active)
5,O=C(OCCN1CCOCC1)C1(c2ccccc2)CCCC1,32.4% (active)
6,COC(=O)C1=C(c2ccc(C(C)=O)cc2)C[C@@H]2CC[C@H]1N2C(=O)NCc1ccc(C(F)(F)F)cc1,28% (active)
7,O=c1[nH]c(=S)n(Cc2ccc(F)cc2)c(O)c1/C=N/N1CCCCC1,38.2% (active)
8,Cc1ccc(-c2nc3ccc(Cl)cc3n2OC(=O)N(C)C)cc1,59% (active)
9,COC(=O)C1=C(c2ccc(C(C)=O)cc2)C[C@@H]2CC[C@H]1N2C(=O)NCc1ccc(F)cc1,23.9%
10,O=C1CN=C(c2ccccc2)c2ccccc2N1Cc1ccc(C(F)(F)F)cc1,57.8% (active)
11,O=C1NC(=O)C(=Cc2ccc(-c3ccc(F)cc3O)o2)C(=O)N1,20.5%
12,CC1CC(OP(O)(=S)c2ccc(N(C)C)cc2NC(=O)c2cccs2)CC(C)(C)C1 (configuration not stated),17.3%
13,O=P(NS(=O)(=O)c1ccc(Cl)cc1)(Oc1ccccc1)Oc1ccccc1,81.3% (active)
14,Cc1ccc2c(c1)=NC(=O)/C(=C/c1c(O)[nH]c(=O)[nH]c1=O)C=2,21.7%
15,C=C[C@@H]1C[C@@]1(C)[C@@H](NP(=O)(c1ccccc1)c1ccccc1)c1ccccc1,29.2% (active)
16,Cc1ccc(S(=O)(=O)NP(=O)(Oc2ccccc2)Oc2ccccc2)cc1,51.9% (active)
17,O=C(N/N=C/c1c(O)n(Cc2ccc(F)cc2)c(=S)[nH]c1=O)c1ccncc1,40.2% (active)
18,Cc1ccc(OCCOc2cccc(C=C3C(=O)NC(=O)NC3=O)c2)cc1,36.7% (active)
19,CNC(=O)Oc1ccc(C(=O)N2c3ccccc3NC(=O)C2C)cc1 (configuration not stated),43.6% (active)

row,Structure (SMILES),inhibition
1,Nc1ccc2cc(Br)ccc2c1,70.6% (active)
2,NP(=O)(OCCCc1ccccc1)Oc1ccccc1 (configuration not stated),51.6% (active)
3,Nc1ccc(C2(c3ccc(N)cc3)CCCCC2)cc1,45.2% (active)
4,NP(=O)(OCCCc1ccccc1)Oc1ccc(Cl)cc1 (configuration not stated),88.8% (active)
5,O=S(=O)(c1ccc(Cl)cc1)c1ccc(Cl)cc1,42.9% (active)
6,FC(F)(F)c1cccc(-n2nnnc2C2(N3CCOCC3)CCCCC2)c1,23.3%
7,O=c1[nH]c(=S)n(Cc2ccc(F)cc2)c(O)c1C=NCC1CCCO1 (configuration not stated),27.5% (active)
8,O=C(O)C1(c2ccc(Cl)cc2)CCC1,37% (active)
9,O=C(Cc1ccccc1)NC(Cc1ccc(Cl)cc1)C(=O)O (configuration not stated),28.4% (active)
10,O=P(O)(Oc1ccccc1)OC(c1ccccc1)C(F)(F)C(F)(F)F (configuration not stated),85.5% (active)
11,Cc1ccc(Sc2ccc(C=C3C(=O)N(C)C(=O)N(C)C3=O)o2)cc1,62.6% (active)
12,CNC(=O)O/N=C(\N)Cc1csc2ccc(Cl)cc12,54.9% (active)
13,O=C(O)CCn1cc(C=C2C(=O)NC(=O)NC2=O)c(-c2ccc(Br)cc2)n1,36.4% (active)
14,O=c1[nH]c(=S)n(Cc2ccc(F)cc2)c(O)c1/C=N/N1CCCCCC1,27.4% (active)
15,O=C(N/N=C/c1c(O)n(Cc2ccc(F)cc2)c(=O)[nH]c1=O)c1ccccc1,23.9%
16,BrCC(Br)C1CCC(Br)C(Br)C1 (configuration not stated),56.7% (active)
17,Cn1c(O)c(/C=C2\N=c3ccccc3=C2CCNC(=S)NC2CC2)c(=O)n(C)c1=O,84.3% (active)
18,O=C(O)c1c[nH]c2ccc(S(=O)(=O)N(CCCl)CCCl)cc12,26% (active)
